The values below come from PubChem BioAssay (NCATS).

Inconclusive results are not listed. A call without a number means that no potency is given here. A number with no mark means an inactive call. Active and inactive are the calls of the source. The call rests on the fitted dose curve; in most records, active means well fitted inhibition curve with a large enough effect; inconclusive means small, poorly fitted or top-dose-only effect; inactive means no such curve, though single readings can be large or run the other way.

This assay addresses Retinaldehyde dehydrogenase 3 (Homo sapiens) (UniProt P47895). As to the kind of experiment: qHTS for Inhibitors of the Aldehyde Dehydrogenase Family (ALDH1A3) Primary screen (AID 2061315). The note with it: ALDH inhibition qHTS; series mostly up to 56 µM. For orientation: qHTS replaces the single test concentration by a dilution series.
As to `CC1(C)CC2C3=CCC4C5(C)CCC(OC6OC(C(=O)O)C(O)C(O)C6OC6OC(CO)C(O)C(O)C6OC6OC(CO)C(O)C(O)C6O)C(C)(CO)C5CCC4(C)C3(C)CCC2(C)C(OC2OCC(O)C(OC3OC(CO)C(O)C(O)C3O)C2O)C1O` (stereo not given), the activity change, negative = inhibition is -21.1% [at 11.2 µM].

Take `CC1COC2(OC3CC4C5CC(O[C@@H]6O[C@H](C)[C@@H](O[C@@H]7O[C@@H](C)[C@H](O)[C@@H](O)[C@H]7O)[C@H](O)[C@H]6O)C6CC(O)CCC6(C)C5CCC4(C)C3C2C)C(O)C1` (stereo not given in full): the Potency result was “inactive”.

`C=C1CC[C@H]2[C@@H](/C=C(\C)C(=O)[C@@]3(OC(C)=O)C[C@H](C)[C@H](OC(C)=O)[C@@H]3[C@H]1OC(C)=O)C2(C)C`: the Potency result was “inactive”.

Regarding `CC(C)Oc1ccc(-c2nc(-c3cccc4c3CCC4NCCC(=O)O)no2)cc1C#N` (stereo not given), the Potency result is “inactive”.

For `Cc1cccc(/C=N/Nc2cc(N3CCOCC3)n3nc(-c4ccncc4)cc3n2)c1`, the Potency entry is “inactive”.

For the compound `CC(=O)O[C@H]1C[C@@]2(C)[C@@H](CC[C@H]3[C@@]4(C)C=CC(=O)[C@@H](C)[C@@H]4[C@H](OC(C)=O)C(=O)[C@@]32C)/C1=C(\CCC=C(C)C)C(=O)O`, the Potency entry was “inactive”.

With `C[C@@H]1O[C@@H](O[C@H]2[C@@H]3C=CO[C@@H](O[C@@H]4O[C@H](CO)[C@@H](O)[C@H](O)[C@H]4O)[C@@H]3[C@@]3(CO)O[C@@H]23)[C@H](O)[C@H](OC(=O)/C=C/c2ccccc2)[C@H]1O`, the Potency result is “inactive”.

`C=C1C(=O)OC2/C=C(\C)CC/C=C(\C=O)C(OC)C(OC(=O)C(C)CC)C12` (stereo not given): the Potency entry is “inactive”.

As to `C/C(=C\CCC(C)CCO)C(=O)OC1(C)CCC2C(C(=O)O)=COC(OC3OC(CO)C(O)C(O)C3O)C21` (stereo not given), the Potency result was “inactive”.

As for `CC(C)CC[C@@H](O)[C@](C)(O)[C@H]1CC[C@@]2(O)C3=CC(=O)[C@@H]4C[C@@H](O)[C@@H](O)C[C@]4(C)[C@H]3CC[C@]12C`, the Potency result is “inactive”.

On to `COC(=O)c1cc(Br)cnc1N1CCC(NC2CCCCC2)C(O)C1` (stereo not given), for which the Potency entry is “inactive”.

Regarding `C=C1C(=O)O[C@@H]2CC(C)=C([C@@H](C)CCCOC(C)=O)[C@@H](O)[C@H]12`, the Potency entry is “inactive”.

For the compound `CC/C=C/C=C/C1(C)OC(CC(CO)OC)=CC1=O` (stereo not given), the Potency result is “inactive”.

On to `CC(=O)NC(CCC(=O)O)C(=O)NCCc1ccc(O)cc1` (stereo not given), for which the Potency result was “inactive”.

As to `CO[C@@H]1[C@]2(O)C(=O)N3/C=C\C(C)(C)c4[nH]c5ccccc5c4/C=C\3C(=O)N2[C@]23[C@H](CO)C(C)(C)N2c2ccccc2[C@]13O`, the Potency result was “inactive”.

`COC1CC(O[C@H]2CC[C@@]3(C)C(CCC4C3[C@H](OC(C)=O)[C@@H](OC(=O)/C=C/c3ccccc3)[C@]3(C)C(C(C)=O)CC[C@]43O)C2)OC(C)C1OC1CC(OC)C(OC2CC(OC)C(OC3OC(C)C(OC4OC(CO)C(O)C(O)C4O)C(OC)C3O)C(C)O2)C(C)O1` (stereo not given in full): the activity change, negative = inhibition is 5.71% [at 11.2 µM].

For `C=C(C(=O)O)[C@@H]1CC[C@H](C)[C@@H]2CC(=O)C(C)=C2C1`, the Potency entry was “inactive”.

On to `CCNC(=O)[C@@H]1CCCN1C(=O)[C@H](CCCN=C(N)N)NC(=O)[C@H](CC(C)C)NC(=O)[C@@H](CC(C)C)NC(=O)[C@H](Cc1ccc(O)cc1)NC(=O)[C@H](CO)NC(=O)[C@H](Cc1c[nH]c2ccccc12)NC(=O)[C@H](Cc1cnc[nH]1)NC(=O)[C@@H]1CCC(=O)N1`, for which the Potency entry is “inactive”.

Regarding `C=C1CCC2C(C)(C)CCCC2(C)C1CC/C(C)=C\CO` (stereo not given), the Potency result is “inactive”.

Take `COC(=O)C1=COC(OC2OC(CO)C(O)C(O)C2O)C2C1CC(OC(=O)C(O)CC(=O)O)C2C` (stereo not given): the Potency result was “inactive”.
